In PubChem BioAssay AID2629 (Broad Institute, 2010):
Where “and” joins values, the source holds several entries; their conditions need not be identical. Equal entries are not always repeated. About 1,900 (0.59%) of roughly 320,000 compounds were called active. Cut-off read from the data, not from the text of the source: active = inhibition mostly above about 10% (no sharp cut-off); inactive = mostly below about 6.7%. The entries come from a sample that favours actives as a whole.

What follows are molecules tested against Protein LANA1 (Human herpesvirus 8 type P (isolate GK18)) (UniProt Q9QR71) (assay: blockers of LANA interaction with H2A/H2B – biochemical, FP readout, HTS, primary screen (AID 2629)). Conditions: cell-free LANA-H2A/H2B peptide, fluorescence polarization, stronger effect = higher value, concentration not given here.
Sequence of Protein LANA1 (Human herpesvirus 8 type P (isolate GK18)) (Q9QR71 whole entry, looked up): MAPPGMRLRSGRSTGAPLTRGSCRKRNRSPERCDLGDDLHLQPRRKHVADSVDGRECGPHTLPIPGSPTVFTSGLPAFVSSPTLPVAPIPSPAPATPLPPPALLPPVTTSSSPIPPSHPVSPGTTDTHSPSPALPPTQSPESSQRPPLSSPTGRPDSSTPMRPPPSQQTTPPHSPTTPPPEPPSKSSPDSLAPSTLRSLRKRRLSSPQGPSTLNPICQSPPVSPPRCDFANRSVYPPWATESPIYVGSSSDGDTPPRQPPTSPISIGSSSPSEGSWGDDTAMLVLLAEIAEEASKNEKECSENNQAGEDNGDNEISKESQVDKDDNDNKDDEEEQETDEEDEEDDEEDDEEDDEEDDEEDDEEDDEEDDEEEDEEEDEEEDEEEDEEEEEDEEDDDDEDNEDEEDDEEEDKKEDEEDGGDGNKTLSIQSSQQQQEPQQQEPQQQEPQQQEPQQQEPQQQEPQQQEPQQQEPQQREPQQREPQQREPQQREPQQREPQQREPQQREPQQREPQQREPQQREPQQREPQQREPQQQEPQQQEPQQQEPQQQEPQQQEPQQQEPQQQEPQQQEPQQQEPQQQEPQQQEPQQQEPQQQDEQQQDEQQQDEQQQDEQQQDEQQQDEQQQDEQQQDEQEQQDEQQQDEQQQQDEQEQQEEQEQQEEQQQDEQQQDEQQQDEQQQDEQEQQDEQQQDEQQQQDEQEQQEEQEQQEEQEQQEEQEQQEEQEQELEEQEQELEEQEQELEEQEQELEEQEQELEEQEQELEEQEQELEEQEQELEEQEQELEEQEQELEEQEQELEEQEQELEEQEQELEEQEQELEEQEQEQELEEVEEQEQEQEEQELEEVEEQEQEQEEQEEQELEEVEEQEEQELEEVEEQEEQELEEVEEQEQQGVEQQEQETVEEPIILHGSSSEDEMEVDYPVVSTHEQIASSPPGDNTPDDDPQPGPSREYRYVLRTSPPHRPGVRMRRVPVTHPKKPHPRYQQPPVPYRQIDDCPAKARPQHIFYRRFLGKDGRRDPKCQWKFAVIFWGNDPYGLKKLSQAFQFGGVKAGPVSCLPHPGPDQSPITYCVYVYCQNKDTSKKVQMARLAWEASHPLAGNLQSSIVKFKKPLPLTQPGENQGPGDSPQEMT

| Compound | inhibition |
| --- | --- |
| Cc1cc(C)cc(C(=O)NC(CC(N)=O)c2ccc(N3CCC(N4CCCCC4)CC3)c([N+](=O)[O-])c2)c1 (stereo unspecified) | -1.95% (inactive) |
| CC1Cc2cc(/C(O)=C3\C(=O)C(=O)N(Cc4cccnc4)C3c3ccccc3F)ccc2O1 (stereo unspecified) | 12.2% (active) |
| Cc1nnc(-c2ccc(Oc3ccc(C)c(C)c3)c([N+](=O)[O-])c2)o1 | 0.884% (inactive) |
| NC(=O)COC(=O)c1sc2cc(F)ccc2c1Cl | 0.759% (inactive) |
| COC(=O)[C@@H](Cc1ccccc1)NC(=O)NCCc1ccccc1 | -0.105% (inactive) |
| Cc1ccc2cccc(OCCCOc3ccccc3CO)c2n1 | -1.05% (inactive) |
| O=C(CNCc1ccc(F)cc1)Nc1ccccc1-c1ccccc1 | -4% (inactive) |
| Cc1ccc2c(c1)N(CC(=O)NCCCN1CCCCC1)C(=O)c1cccnc1O2 | 3.43% (inactive) |
| COc1cccc(NC(=O)C/C(C)=N/NC(=O)C2CCCCC2)c1 | 3.19% (inactive) |
| CC(C)=N/N=C1/NC(=O)C(Cc2ccccc2)S1 (stereo unspecified) | 0.219% (inactive) |
| Cc1ccc(NC(=O)/C(=C\c2ccccc2)NC(=O)c2ccco2)cc1 | 15.5% (active) |
| Cn1c(=O)c2c(nc(NCCNC(=O)c3ccco3)n2Cc2ccccc2F)n(C)c1=O | 0.914% (inactive) |
| COc1ccc(OC)c(NC(=O)N[C@H](Cc2ccccc2)C(=O)NN)c1 | 1.67% (inactive) |
| COc1ccc(NC(=O)CC2C(=O)OCC3CCCCN32)cc1Cl (stereo unspecified) | 6.65% (inactive) |
| CCCCN(C(=O)c1ccc(S(=O)(=O)N2CCOCC2)cc1)C1CCS(=O)(=O)C1 (stereo unspecified) | 3.61% (inactive) |
| CCN1C(=O)C(CC(=O)Nc2cc(C)ccc2C)SC1=Nc1ccc(S(N)(=O)=O)cc1 (stereo unspecified) | -5.5% (inactive) |
| COc1ccc(C(=O)NCCn2nc(C)cc2C)cc1OC1CCN(C(C)=O)CC1 | 0.74% (inactive) |
| COc1ccc(CCNC(=O)C2CCCN(Cc3nc(-c4cccc(Cl)c4)oc3C)C2)cc1OC (stereo unspecified) | 2.76% (inactive) |
| O=C(Nc1ccccn1)C1CCN(S(=O)(=O)c2ccccc2)CC1 | -0.314% (inactive) |
| CC(C)Cn1c(N)c(C(=O)COC(=O)C2CCCN2C(=O)c2cccs2)c(=O)n(C)c1=O (stereo unspecified) | 18.2% (active) |
| CC(C)Oc1ccc(Oc2ccc(C(F)(F)F)cn2)cc1 | 0.437% (inactive) |
| Cc1cccc(C2c3[nH]c4ccccc4c3CCN2C(=O)c2cc(-c3cccn3C)n[nH]2)n1 (stereo unspecified) | 1.43% (inactive) |
| COc1cc(NC(=O)c2ccccc2NS(=O)(=O)c2ccc(Cl)s2)cc(OC)c1 | -1.77% (inactive) |
| CCN(C(=O)CSc1cccc[n+]1[O-])c1ccccc1 | -3% (inactive) |
| COC(=O)c1ccc(S(=O)(=O)N2CCC(c3nc4ccccc4o3)CC2)cc1 | 1.89% (inactive) |
| Cc1onc(-c2ccccc2Cl)c1C(=O)NCCn1ccc2ccccc21 | -5.8% (inactive) |

| Compound | inhibition |
| --- | --- |
| CN(CC(=O)Nc1c(Cl)cccc1Cl)C(=O)c1ccncc1 | 111% (active) |
| CCOc1ccc(CC(=O)NCCS(=O)(=O)N2CCN(c3ccccc3)CC2)cc1 | 7.98% (inactive) |
| O=C(CSc1nc2ccccc2c(=O)n1-c1ccc(F)cc1)NC1CC1 | 0.0498% (inactive) |
| CCCc1nc2c(C)cc(-c3nc4ccccc4n3C)cc2n1Cc1ccc(-c2ccccc2C(=O)O)cc1 | -5.17% (inactive) |
| Cc1cccnc1NC(=O)Cn1c(=O)oc2ccccc21 | 10.8% (inactive) |
| O=C(O)Cc1ccc(NCc2ccccc2Cl)cc1 | 4.61% (inactive) |
| COc1ccc(NC(=O)CCCC(=O)c2ccccc2)cc1 | 2.03% (inactive) |
| O=c1cc(-c2ccccc2)[nH]c2cc(F)ccc12 | -0.193% (inactive) |
| CCOC(=O)c1cc2cc3ccccc3cc2oc1=O | 16.8% (active) |
| Cc1cccc(C(=O)NCC(=O)OCC(=O)N(C)CC(=O)Nc2ccccc2Cl)c1 | -3.61% (inactive) |
| COC(=O)C1=C(C(=O)OC)C2(OC1c1ccc(Br)cc1)C(=O)c1ccccc1C2=O (stereo unspecified) | 3.44% (inactive) |
| Cc1onc(-c2ccccc2Cl)c1C(=O)OCC(=O)c1ccccc1 | 4.43% (inactive) |
| Cc1cc(Nc2ccc(Br)cc2)nc2ccccc12 | -0.269% (inactive) |
| CCCCN(C)CCCNC(=O)c1cc(-c2cccs2)nc2ccccc12 | -1.81% (inactive) |
| O=CN1CCN(C(=O)c2ccc3c(c2)OCO3)CC1 | 39.6% (active) |
| CN1C(=O)c2cccc3c(N)ccc(c23)C1=O | 25.3% (active) |
| CC1Cc2ccccc2N1C(=O)CSc1nnc(-c2ccc(S(=O)(=O)N3CCCC3)cc2)n1C (stereo unspecified) | 14.5% (active) |
| CCOc1ccc2nc(N(CCN(C)C)C(=O)c3ccc4ccccc4c3)sc2c1 | -2.61% (inactive) |
| O=C(OCc1ccccc1F)c1ccc2c(c1)OCCO2 | -6.13% (inactive) |
| CS(=O)(=O)N1CCN(CC(=O)NC2CCCC2)CC1 | 3.66% (inactive) |
| CSCCC(NC(=O)c1ccccc1)C(=O)N1CCCCCCC1 (stereo unspecified) | 3.36% (inactive) |
| CCc1nn(CCCN2CCN(c3cccc(Cl)c3)CC2)c(=O)n1CCOc1ccccc1 | -0.456% (inactive) and 3% (inactive) |
| CC(=O)n1cc([C@@H]2C=C(C(=O)N3CCN(Cc4ccc5c(c4)OCO5)CC3)O[C@H](OCc3ccc(CO)cc3)C2)c2ccccc21 | 1.33% (inactive) |
| COc1ccc(NC(=O)C2CCCN(S(=O)(=O)c3cccc4cccnc34)C2)cc1 (stereo unspecified) | -2.43% (inactive) |
| CSCCC(NS(=O)(=O)c1ccc(C)cc1)C(=O)N1CCCC1 (stereo unspecified) | 10.1% (active) |
